Source: the supplement of paper PMC13380429

Legend:
[1] = test system: Vero E6 infected with SARS-CoV-2; test: morphology score (similarity to uninfected cells); higher = more like uninfected cells; conditions: 24 h
[2] = test system: Vero E6 infected with SARS-CoV-2; test: SARS-CoV-2 infection rate relative to infected DMSO; higher = more infection, active = 60 or less; conditions: 24 h

| SMILES | morphology score [1] | SARS-CoV-2 infection rate [2] |
| --- | --- | --- |
| CON(C)C(=O)N1N=C(c2cc(F)ccc2F)S[C@@]1(CCCN)c1ccccc1 [filanesib] (0.833333 µM) | -0.306 | 99% (inactive) |
| COc1cc2ncnc(Nc3ccc(Oc4ccccc4)cc3)c2cc1OC [SRC-kinase-inhibitor-I] (0.833333 µM) | 0.0162 | 110% (inactive) |
| c1ccc(Oc2cccnc2)cc1 (10 µM) | 0.0741 | 103% (inactive) |
| CN1CCN(CCCN2c3ccccc3Sc3ccc(C(F)(F)F)cc32)CC1 [trifluoperazine] (0.833333 µM) | 0.156 | 96.5% (inactive) |
| CC(=O)c1cc([N+](=O)[O-])c(Sc2ccc(F)cc2F)s1 (10 µM) | 0.534 | 38.5% (active) |
| C=C1/C(=C\C=C2/CCC[C@]3(C)[C@@H]([C@H](C)/C=C/[C@H](C)C(C)C)CC[C@@H]23)C[C@@H](O)C[C@@H]1O [doxercalciferol] (10 µM) | -0.0772 | 106% (inactive) |
| CCC(CC)O[C@@H]1C=C(C(=O)O)C[C@H](N)[C@H]1NC(C)=O [oseltamivir-carboxylate] (10 µM) | -0.0548 | 102% (inactive) |
| COc1ccc(C(=O)c2c(C)n(CCN3CCOCC3)c3ccccc23)cc1 [pravadoline] (10 µM) | 0.0547 | 106% (inactive) |
| N=C(N)c1ccc(N2CCN(C3CCN(CC(=O)O)CC3)CC2)cc1 (10 µM) | -0.0825 | 106% (inactive) |
| Cc1cccc(Oc2cnc(=O)[nH]c2)c1 [tolimidone] (10 µM) | 0.147 | 106% (inactive) |
| CCCN(CCC)C(=O)C(CCC(=O)OCCCN1CCN(CCOC(=O)Cc2c(C)n(C(=O)c3ccc(Cl)cc3)c3ccc(OC)cc23)CC1)NC(=O)c1ccccc1 (configuration not stated) [proglumetacin] (10 µM) | 0.0923 | 99.5% (inactive) |
| Cc1csc2c(N[C@@H](C)CN3CCN(S(=O)(=O)c4ccc(Cl)c(Cl)c4)CC3)ncnc12 [LPA2-antagonist-1] (10 µM) | 0.142 | 100% (inactive) |
| COc1ccc([C@@H]2CC(=O)c3c(O)cc(O[C@@H]4O[C@H](CO[C@@H]5O[C@@H](C)[C@H](O)[C@@H](O)[C@H]5O)[C@@H](O)[C@H](O)[C@H]4O)cc3O2)cc1O [hesperidin] (10 µM) | -0.132 | 108% (inactive) |
| S=C(NC1CCCCC1)N1CCC(c2cnc[nH]2)CC1 [thioperamide] (10 µM) | 0.083 | 96.5% (inactive) |
| CC(C)c1cc(C(C)C)c(CC(=O)NS(=O)(=O)Oc2c(C(C)C)cccc2C(C)C)c(C(C)C)c1 [avasimibe] (10 µM) | 0.0222 | 110% (inactive) |
| Cc1c(C(=O)NN2CCCCC2)nn(-c2ccc(Cl)cc2Cl)c1-c1ccc(I)cc1 (10 µM) | 0.254 | 93% (inactive) |
| CCCCCCCCCCCCCCCCCCN(CCCCCCCCCCCCCCCCCC)CCCN(CCO)CCO [avridine] (10 µM) | 0.0689 | 102% (inactive) |
| COC(=O)Nc1nc2cc(Sc3ccccc3)ccc2[nH]1 [fenbendazole] (0.833333 µM) | 0.126 | 106% (inactive) |
| C/C(=C\C(=O)Nc1ccccc1C(=O)O)c1ccc2ccccc2c1 (10 µM) | 0.23 | 103% (inactive) |
| CCNC1(C(N)=O)CCN(c2ncnc3c2nc(-c2ccccc2Cl)n3-c2ccc(Cl)cc2)CC1 (10 µM) | -0.024 | 108% (inactive) |
| Oc1c(I)cc(Cl)c2cccnc12 [clioquinol] (10 µM) | 0.127 | 90% (inactive) |

| SMILES | morphology score [1] | SARS-CoV-2 infection rate [2] |
| --- | --- | --- |
| Cc1cccc(C)c1NC(=O)C[N+](C)(C)C (10 µM) | 0.198 | 97% (inactive) |
| Cc1cccc(NC(=O)c2ccc(C(F)(F)F)cc2C(=O)O)n1 (10 µM) | -0.208 | 109% (inactive) |
| Fc1ccccc1CNCc1ccc(-c2ccnc3[nH]ccc23)cc1 (10 µM) | -0.0487 | 116% (inactive) |
| Cn1ccnc1S [methimazole] (10 µM) | -0.0741 | 108% (inactive) |
| Nc1cc(F)ccc1NC(=O)/C=C/c1cnn(C/C=C/c2ccccc2)c1 (0.833333 µM) | -0.0979 | 109% (inactive) |
| COc1c(-c2ccc3cc(NS(C)(=O)=O)ccc3c2)cc(-n2ccc(=O)[nH]c2=O)cc1C(C)(C)C [dasabuvir] (10 µM) | 0.123 | 106% (inactive) |
| FC(F)OC(F)(F)C(F)Cl (configuration not stated) [enflurane] (10 µM) | 0.188 | 98.5% (inactive) |
| CC(C)(C)n1nc(-c2cccc3ccccc23)c2c(N)ncnc21 [1-naphthyl-PP1] (0.833333 µM) | 0.129 | 96.5% (inactive) |
| N[C@@H](CSC(c1ccccc1)(c1ccccc1)c1ccccc1)C(=O)O [S-trityl-L-cysteine] (0.833333 µM) | 0.107 | 110% (inactive) |
| CCC(=O)O[C@H](CC(=O)O)C[N+](C)(C)C [levocarnitine-propionate] (10 µM) | -0.0873 | 104% (inactive) |
| O=C(/C=C/c1ccccc1)NCCO [brolitene] (10 µM) | 0.199 | 93.5% (inactive) |
| CN1CC(O)C2=C/C(=N/NC(N)=O)C(=O)C=C21 (configuration not stated) [carbazochrome] (10 µM) | 0.0013 | 113% (inactive) |
| Cc1cc(S(=O)(=O)O)c2c(C)ccc(C(C)C)cc1-2 [sodium-gualenate] (10 µM) | 0.0593 | 96.5% (inactive) |
| COc1cccc(Nc2c(C(N)=O)cnc3c(C)cc(S(=O)(=O)c4cccc(C(=O)N(C)C)c4)cc23)c1 (10 µM) | 0.345 | 91% (inactive) |
| O=C(O)c1cc(O)c2c(Cl)cc(Cl)cc2n1 [5,7-dichlorokynurenic-acid] (10 µM) | -0.0314 | 104% (inactive) |
| O=C1N[C@@H]2[C@@H](O)[C@@H](O)[C@H](O)[C@@H](CO)N2C1=O [kifunensine] (10 µM) | 0.19 | 94% (inactive) |
| CCN1C(=O)CNc2ncc(-c3ccc(-c4nc[nH]n4)nc3C)nc21 (10 µM) | -0.0465 | 96.5% (inactive) |
| Cc1cccc(C)c1NC1=NCCCS1 [xylazine] (10 µM) | 0.241 | 108% (inactive) |
| O=C1CN(/N=C/c2ccc(-c3ccc([N+](=O)[O-])cc3)o2)C(=O)N1 [dantrolene] (10 µM) | 0.0672 | 110% (inactive) |
| C=CC(=O)Nc1cc(Nc2nccc(-c3cn(C)c4ccccc34)n2)c(OC)cc1N(C)CCN(C)C [osimertinib] (10 µM) | -0.27 | 110% (inactive) |
| CCCCCCOc1nsnc1C1=CCCN(C)C1 [xanomeline] (10 µM) | 0.44 | 71.5% (inactive) |

| SMILES | morphology score [1] | SARS-CoV-2 infection rate [2] |
| --- | --- | --- |
| COc1ccc2cc3[n+](cc2c1OC)CCc1cc2c(cc1-3)OCO2 [berberine] (10 µM) | 0.0605 | 98% (inactive) |
| Clc1ccc(C(Cn2ccnc2)OCc2ccsc2Cl)c(Cl)c1 (configuration not stated) [tioconazole] (10 µM) | -0.0375 | 106% (inactive) |
| [Cl][Ti][Cl].c1cc[cH-]c1.c1cc[cH-]c1 [titanocene-dichloride] (10 µM) | 0.163 | 84% (inactive) |
| CC(C)(C)CC(=O)Nc1c(F)cc(C(=O)/N=c2\sccn2COP(=O)(O)O)cc1F (10 µM) | 0.0762 | 93.5% (inactive) |
| CN1CCc2cc(Cl)c(O)cc2[C@@H](c2ccccc2)C1 (10 µM) | 0.0172 | 108% (inactive) |
| CC1=C(C)C(=O)C(C(CCCCCC(=O)O)c2ccccc2)=C(C)C1=O (configuration not stated) [seratrodast] (10 µM) | 0.0459 | 100% (inactive) |
| Cc1ccc(S(=O)(=O)NC(=O)NN2CC3CCCC3C2)cc1 (configuration not stated) [gliclazide] (10 µM) | 0.0635 | 106% (inactive) |
| Clc1cccc(Nc2nnc(-c3ccccc3)c3ccccc23)c1 (10 µM) | 0.2 | 94% (inactive) |
| CC(C)C[C@H](NC(=O)[C@@H](O)[C@H](N)Cc1ccccc1)C(=O)O [ubenimex] (10 µM) | 0.237 | 96% (inactive) |
| CCCCCCCCCCCCC/C=C/[C@@H](O)[C@@H](N)CO[P@](=O)(O)OCC[N+](C)(C)C [sphingosylphosphorylcholine] (10 µM) | 0.000181 | 112% (inactive) |
| Oc1c(Br)cc(Br)c2cccnc12 [broxyquinoline] (10 µM) | 0.015 | 104% (inactive) |
| CN[C@H]1CC[C@@H](c2ccc(Cl)c(Cl)c2)c2ccccc21 (0.833333 µM) | 0.143 | 89.5% (inactive) |
| CCOc1cc(C(C)(C)C)ccc1C1=N[C@@](C)(c2ccc(Cl)cc2)[C@@](C)(c2ccc(Cl)cc2)N1C(=O)N1CCN(CCCS(C)(=O)=O)CC1 (10 µM) | -0.0507 | 104% (inactive) |
| CCCCN(Cc1ccc(C(=O)NO)cc1)C(=O)Nc1ccccc1 [nexturastat-A] (0.833333 µM) | 0.112 | 105% (inactive) |
| CC[C@H]1CN2CCc3cc(OC)c(OC)cc3[C@@H]2C[C@@H]1C[C@H]1NCCc2cc(OC)c(OC)cc21 [emetine] (0.833333 µM) | -0.193 | 108% (inactive) |
| COC1=C2C[C@@H](C)C[C@H](OC)[C@H](O)[C@@H](C)/C=C(\C)[C@H](OC(N)=O)[C@@H](OC)/C=C\C=C(/C)C(=O)NC(=CC1=O)C2=O [geldanamycin] (0.833333 µM) | -0.177 | 98.5% (inactive) |
| CCOC(=O)c1c(C)n(C)c2ccc(O)cc12 [mecarbinate] (10 µM) | 0.132 | 112% (inactive) |
| CC[C@@]1(O)C(=O)OCc2c1cc1n(c2=O)Cc2cc3cc(O)ccc3nc2-1 [10-hydroxycamptothecin] (10 µM) | -0.13 | 103% (inactive) |
| O=S(=O)(F)Cc1ccccc1 [phenylmethylsulfonyl-fluoride] (10 µM) | 0.191 | 95% (inactive) |
